# According to PubChem BioAssay:
# The source made the active and inactive calls.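 How the source made its calls, unless noted: active means inhibition of the reporter signal at or above 50%; inactive means inhibition below 50%.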
# What was measured:
# [1] = inhibitors of TNFa-induced NFkB p65 translocation, primary screen, imaging, HUVEC, MLSMR starter and 10KST1 sets (AID 438;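 active means inhibition above 20% together with a positive visual image hit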;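 further: compound added about 3h40 before a 20 min TNFalpha stimulation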;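 on inhibition: signal is the nuclear over cytoplasmic p65 intensity ratio per well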); conditions: HUVEC TNFa-induced p65 nuclear translocation; cell count: measured here: nuclei count (cytotoxicity indicator), at 2.08 µM; inhibition: at 2 µM, stronger effect = higher value, 0% TNFa-plus-vehicle, 100% no-TNFa wells
# [2] = reduction of polyQ htt aggregates in cells – imaging, exon1htt(103Q)mCFP cells, high-content imaging, primary screen (AID 483;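 active means visual image review flags a hit and inhibition of aggregation exceeds 20%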;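 further: compound exposure lasted 3 days before fixation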;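 on nuclei count: percent of the per-plate median nuclei count of sample wells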); conditions: exon1htt(103Q)mCFP cell line, aggregate imaging, at 2 µM; inhibition of aggregation: stronger effect = higher value; nuclei count: measured here: cell count, toxicity
# [3] = endothelial E-selectin expression blockers – imaging, HUVEC, immunofluorescence, MLSMR starter and 10KST1 sets, primary screen (AID 487;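 active means visually confirmed hit in the image check and inhibition above 20%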;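 on inhibition: signal is fraction of cell area covered by stained E-selectin grains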;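 on nuclei count: 100% = median nuclei count of all wells on the same plate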); conditions: HUVEC TNFalpha-induced E-selectin immunofluorescence imaging, at 2 µM; inhibition: stronger effect = higher value; nuclei count: measured here: cell number, toxicity
# [4] = molecular target: Voltage-gated potassium channel subunit beta-2 (Rattus norvegicus) (UniProt P62483); assay: inhibitors of rat Kvbeta2 reductase activity – biochemical, NADPH fluorescence, primary screen (AID 622;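 active means fluorescence slope higher than the sample average by over 3 SD, cut at about -0.22 in these data, passing the limit was not always enough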;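 further: slope of raw intensity against log time taken from 70 to 1610 s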); conditions: recombinant KvBeta, 4-cyanobenzaldehyde reduction, at 10 µM, stronger effect = higher value
# [5] = molecular target: Voltage-gated potassium channel subunit beta-2 (Rattus norvegicus) (UniProt P62483); assay: enhancers of rat Kvbeta2 NADPH turnover – biochemical, NADPH fluorescence, primary screen (AID 623;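 active means NADPH fluorescence slope more negative than the mean of all samples by about 3 SD, 99.7% confidence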;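 further: fluorescence intensity change per second fitted from 20 to 320 s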); conditions: Recombinant KvBeta, NADPH fluorescence decrease slope, 10 min; at 10 µM; stronger effect = lower value
# [6] = molecular target: Alpha-2C adrenergic receptor (Homo sapiens) (UniProt P18825); assay: compounds altering alpha2C-coupled GIRK flux – cell-based, HEK293 alpha2C/GIRK1/2, thallium flux, primary screen (AID 624;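 active means fluorescence slope after compound addition differing from the mean of all screened samples at 99.7% confidence, in either direction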;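 further: slope of fluorescence ratio to pre-addition baseline per second over 15 to 24 s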); conditions: thallium flux BTC fluorescence, at 10 µM, actives lie on both sides
# [7] = blockers of RIG-like receptor reporter activation – cell-based, Sendai virus stimulus, luciferase, 10K MLSCN set, TLR/RLR signaling modifier project, primary screen (AID 602276;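 active means inhibition at or above 50% at 10 µM; inactive means inhibition below 50%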;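 further: firefly luciferase from ISG56 promoter only with Renilla not read in this screen; 0% = Sendai virus plus DMSO and 100% = medium plus DMSO without virus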); conditions: HEK293 RL24 IRF3 luciferase reporter, at 10 µM, stronger effect = higher value
# [8] = TLR3 IRF3 reporter activation blockers – cell-based, poly I:C stimulus, luciferase, 10K MLSCN set, primary screen (AID 602277); conditions: HEK293-TLR3 RL24 IRF3 luciferase reporter, at 10 µM, stronger effect = higher value
# Sequence of Alpha-2C adrenergic receptor (Homo sapiens) (P18825 whole entry, looked up): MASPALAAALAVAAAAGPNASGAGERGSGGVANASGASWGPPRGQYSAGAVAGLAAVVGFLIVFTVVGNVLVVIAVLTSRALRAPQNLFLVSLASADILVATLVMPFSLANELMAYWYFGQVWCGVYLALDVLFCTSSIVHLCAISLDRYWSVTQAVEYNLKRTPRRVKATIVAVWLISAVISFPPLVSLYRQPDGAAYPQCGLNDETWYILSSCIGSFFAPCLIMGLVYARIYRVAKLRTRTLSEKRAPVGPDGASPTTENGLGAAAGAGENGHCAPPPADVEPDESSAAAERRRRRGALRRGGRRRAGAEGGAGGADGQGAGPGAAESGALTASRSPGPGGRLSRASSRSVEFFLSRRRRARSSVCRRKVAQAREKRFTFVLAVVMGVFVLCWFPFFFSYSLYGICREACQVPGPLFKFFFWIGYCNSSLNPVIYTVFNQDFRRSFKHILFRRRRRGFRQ
# Sequence of Voltage-gated potassium channel subunit beta-2 (Rattus norvegicus) (P62483 whole entry, looked up): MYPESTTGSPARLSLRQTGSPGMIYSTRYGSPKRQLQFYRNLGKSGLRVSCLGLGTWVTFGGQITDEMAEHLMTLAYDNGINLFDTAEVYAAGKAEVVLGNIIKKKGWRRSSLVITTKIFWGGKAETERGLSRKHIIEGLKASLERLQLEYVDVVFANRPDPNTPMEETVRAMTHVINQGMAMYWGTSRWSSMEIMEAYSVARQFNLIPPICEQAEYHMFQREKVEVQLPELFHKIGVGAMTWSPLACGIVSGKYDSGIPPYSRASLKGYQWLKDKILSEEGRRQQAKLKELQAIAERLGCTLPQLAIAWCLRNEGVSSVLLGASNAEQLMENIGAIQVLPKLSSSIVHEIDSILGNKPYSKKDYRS
Compound,cell count [1],inhibition [1],inhibition of aggregation [2],nuclei count [2] [%],inhibition [3],nuclei count [3] [%],fluorescence slope [4],NADPH fluorescence slope [5],slope [6],inhibition [7],inhibition [8]
CCN(CC)C(=O)Cn1ncc2c1-c1ccccc1OC2,597,0.5% (inactive),-64.7% (inactive),102,-54.6% (inactive),123,-0.588 (inactive),-4.7e-05 (inactive),0.00665 (inactive),7.79% (inactive),16.3% (inactive)
Clc1cccc(Cl)c1COc1ccncc1,353,4.4% (inactive),11.7% (inactive),89.4,7.5% (inactive),104,-0.516 (inactive),7.2e-05 (inactive),0.00644 (inactive),-16.2% (inactive),-12% (inactive)
CC1CCN(S(=O)(=O)c2ccc(Br)s2)CC1,437,13% (inactive),-1.9% (inactive),102,-79.2% (inactive),108,-0.489 (inactive),2.6e-05 (inactive),0.00656 (inactive),8.6% (inactive),20.9% (inactive)
Cc1cc2ccccc2n1CCNC(=O)c1ccc(S(=O)(=O)N2CCOCC2)cc1,194,0.8% (inactive),14.3% (inactive),93.1,-41.3% (inactive),101,-0.603 (inactive),-1.9e-05 (inactive),0.00522 (inactive),13.5% (inactive),30% (inactive)
CCn1c(CNc2ccc(OC)cc2)nnc1SCC(=O)c1ccc(OC)cc1,544,-16.9% (inactive),1.8% (inactive),100,-101% (inactive),107,-0.502 (inactive),7.7e-06 (inactive),0.00516 (inactive),10% (inactive),14.7% (inactive)
CN(C)S(=O)(=O)Nc1ccccc1C(N)=O,425,-9.8% (inactive),-9.1% (inactive),102,-21.7% (inactive),109,-0.355 (inactive),-3.8e-05 (inactive),0.00484 (inactive),15.1% (inactive),11.7% (inactive)
CS(=O)(=O)N1CCCC(C(=O)NCCCN2CCc3ccccc3C2)C1 (stereo not drawn),228,3.4% (inactive),10.5% (inactive),83.5,35.8% (inactive),83.4,-0.54 (inactive),-1.5e-05 (inactive),0.00591 (inactive),-8.77% (inactive),5.97% (inactive)
CC(=O)c1c(O)cc(C)n(Nc2nc(C)cc(C)n2)c1=O,625,-12.1% (inactive),-23.4% (inactive),91.3,28.7% (inactive),91.8,-0.343 (inactive),-5.3e-05 (inactive),0.00406 (inactive),-1.56% (inactive),-18.7% (inactive)
